# According to PubChem BioAssay:
# Active and inactive are the calls of the source.
# Legend:
# [1] = optical density shifts of acrAB sulA E. coli – strain DRC41, OD650, 48 h, E. coli filamentation inducer project, primary screen (AID 1152); conditions: higher = more signal, called active from +8 up or from −8 down;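 also: E. coli MC1000 strain DRC41 lacking acrAB efflux pump and sulA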
# [2] = probe aLefty1 binding on compound microarray – biochemical, small-molecule microarray, 635/667 nm fluorescence, primary screen (AID 1153); conditions: higher = more signal;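 also: score merges spot fluorescence with signal-to-noise ratio from the scanned slide images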
# [3] = plasmodial surface anion channel blockers, osmotic lysis – cell-based, P. falciparum Indochina, OD700, 1 h, primary screen (AID 1154); conditions: P. falciparum Indochina infected RBC osmotic lysis, higher = more signal, called active from +8 up or from −8 down
# [4] = plasmodial surface anion channel blockers, osmotic lysis – cell-based, P. falciparum Indochina, OD700, 2 h, primary screen (AID 1155);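 also: lysis reports solute entry through the parasite surface anion channel PSAC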; conditions: P. falciparum Indochina infected erythrocytes, higher = more signal, called active from +8 up or from −8 down
# [5] = changes in parasitized red cell lysis, either direction – P. falciparum Indochina, OD700, 3 h, PSAC antagonist project, primary screen (AID 1156); conditions: P. falciparum-infected erythrocytes, osmotic lysis, higher = more signal, called active from +8 up or from −8 down
# [6] = plasmodial surface anion channel blockers, osmotic lysis – cell-based, P. falciparum Indochina, OD700, 18 h, primary screen (AID 1157); conditions: P. falciparum Indochina infected erythrocytes, osmotic lysis OD700, 18 h; higher = more signal, called active from +8 up or from −8 down
# [7] = S6 kinase pathway phospho-S6 level changes – cell-based, A549, cytoblot, luminescence, serum-stimulated, primary screen (AID 1158); conditions: 5 h, higher = more signal;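 also: serum-stimulated A549 lung adenocarcinoma cells; signal is phosphorylated S6 detected by cytoblot immunostaining with HRP secondary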
# [8] = biological target: NADPH oxidase 2 (Homo sapiens) (UniProt P04839); assay: compounds shifting NOX2 Amplex Red fluorescence – cell-based, HEK293-NOX2, PMA-stimulated, NOX inhibitor project, primary screen (AID 1159); conditions: 45 min, higher = more signal, called active from +8 up or from −8 down; also: test concentration not given here
# Chain of NADPH oxidase 2 (Homo sapiens) (P04839 whole entry, looked up): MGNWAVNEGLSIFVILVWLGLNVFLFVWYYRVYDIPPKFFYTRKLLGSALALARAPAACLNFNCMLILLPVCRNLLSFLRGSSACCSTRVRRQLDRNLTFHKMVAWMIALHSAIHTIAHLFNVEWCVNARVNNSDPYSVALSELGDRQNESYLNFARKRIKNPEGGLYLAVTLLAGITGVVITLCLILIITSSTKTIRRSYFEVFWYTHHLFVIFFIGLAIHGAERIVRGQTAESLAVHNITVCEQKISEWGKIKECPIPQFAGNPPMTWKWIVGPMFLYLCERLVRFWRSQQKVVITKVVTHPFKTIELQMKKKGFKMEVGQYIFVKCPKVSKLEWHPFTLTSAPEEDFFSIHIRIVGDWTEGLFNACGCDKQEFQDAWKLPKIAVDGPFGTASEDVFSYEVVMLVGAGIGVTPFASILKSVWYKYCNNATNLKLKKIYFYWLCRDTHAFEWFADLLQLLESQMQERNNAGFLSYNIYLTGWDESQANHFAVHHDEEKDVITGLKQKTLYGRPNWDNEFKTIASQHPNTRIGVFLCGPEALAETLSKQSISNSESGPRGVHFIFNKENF
# [9] = biological target: NADPH oxidase 4 (Homo sapiens) (UniProt Q9NPH5); assay: compounds shifting NOX4 Amplex Red fluorescence – cell-based, HEK293-NOX4, tetracycline-induced, NOX inhibitor project, primary screen (AID 1160); conditions: HEK293-NOX4, Amplex Red H2O2 fluorescence, 45 min; higher = more signal, called active from +8 up or from −8 down
# Chain of NADPH oxidase 4 (Homo sapiens) (Q9NPH5 whole entry, looked up): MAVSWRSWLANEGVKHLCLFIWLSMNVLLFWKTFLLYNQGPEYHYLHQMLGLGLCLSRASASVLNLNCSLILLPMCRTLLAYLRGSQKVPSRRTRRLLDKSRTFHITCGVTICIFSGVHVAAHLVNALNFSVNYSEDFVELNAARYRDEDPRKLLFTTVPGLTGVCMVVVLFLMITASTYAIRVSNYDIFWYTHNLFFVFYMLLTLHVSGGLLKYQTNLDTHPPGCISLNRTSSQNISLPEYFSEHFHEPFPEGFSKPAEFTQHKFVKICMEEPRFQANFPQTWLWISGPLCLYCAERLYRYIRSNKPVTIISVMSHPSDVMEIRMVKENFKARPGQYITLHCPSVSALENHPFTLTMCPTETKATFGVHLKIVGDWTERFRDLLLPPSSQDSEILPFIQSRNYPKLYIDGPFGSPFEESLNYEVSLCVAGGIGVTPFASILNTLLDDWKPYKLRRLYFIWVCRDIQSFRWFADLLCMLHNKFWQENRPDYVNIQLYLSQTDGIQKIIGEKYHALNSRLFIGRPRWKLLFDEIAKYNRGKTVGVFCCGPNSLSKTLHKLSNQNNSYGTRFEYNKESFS
# [10] = biological target: NADPH oxidase 5 (Homo sapiens) (UniProt Q96PH1); assay: compounds shifting NOX5 Amplex Red fluorescence – cell-based, HEK293-NOX5, NOX inhibitor project, primary screen (AID 1161); conditions: HEK293-NOX5, ionomycin, 45 min, higher = more signal
# Chain of NADPH oxidase 5 (Homo sapiens) (Q96PH1 whole entry, looked up): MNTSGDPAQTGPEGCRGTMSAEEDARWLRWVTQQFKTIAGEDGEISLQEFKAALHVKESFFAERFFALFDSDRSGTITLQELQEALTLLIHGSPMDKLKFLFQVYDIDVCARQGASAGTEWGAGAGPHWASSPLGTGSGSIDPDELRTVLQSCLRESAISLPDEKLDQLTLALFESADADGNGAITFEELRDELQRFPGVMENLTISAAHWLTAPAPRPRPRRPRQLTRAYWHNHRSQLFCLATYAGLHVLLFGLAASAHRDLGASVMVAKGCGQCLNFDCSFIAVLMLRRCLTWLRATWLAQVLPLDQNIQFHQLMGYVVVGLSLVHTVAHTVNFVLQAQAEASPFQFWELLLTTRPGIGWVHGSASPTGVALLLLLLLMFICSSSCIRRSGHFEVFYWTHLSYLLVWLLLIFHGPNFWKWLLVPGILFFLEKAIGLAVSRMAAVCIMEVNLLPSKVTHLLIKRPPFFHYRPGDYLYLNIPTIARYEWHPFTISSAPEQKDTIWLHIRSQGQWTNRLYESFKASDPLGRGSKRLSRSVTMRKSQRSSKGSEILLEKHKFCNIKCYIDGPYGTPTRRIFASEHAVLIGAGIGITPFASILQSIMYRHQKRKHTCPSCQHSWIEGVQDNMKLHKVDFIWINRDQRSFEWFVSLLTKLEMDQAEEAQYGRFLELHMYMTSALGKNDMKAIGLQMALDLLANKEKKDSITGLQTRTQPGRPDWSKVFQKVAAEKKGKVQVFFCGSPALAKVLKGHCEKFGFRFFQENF
# [11] = compound effects on lung adenocarcinoma cell viability – A549, calcein-AM fluorescence, 48 h, basal, profiling panel (AID 1162); conditions: higher = more signal; also: test concentration not given here
# [12] = compound effects on differentiated 3T3-L1 adipocyte viability – cell-based, 3T3-L1 adipocytes, calcein-AM fluorescence, 48 h, basal, profiling panel (AID 1163); conditions: 3T3-L1 adipocytes viability, higher = more signal; also: test concentration not given here
# [13] = compound effects on hepatocellular carcinoma cell viability – HepG2, calcein-AM fluorescence, 48 h, basal, profiling panel (AID 1164); conditions: higher = more signal; also: test concentration not given here
# [14] = compound effects on multiple myeloma cell viability – MM1S, calcein-AM fluorescence, 48 h, basal, profiling panel (AID 1165); conditions: higher = more signal; also: test concentration not given here
# [15] = calcein-AM signal in unstimulated myeloma cells – cell-based, calcein-AM fluorescence, 48 h, PK04 Diversity Set, profiling panel (AID 1166); conditions: RPMI8226 myeloma viability, higher = more signal;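 also: cells grown under basal conditions without added stimulus; test concentration not given here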
# [16] = JC-1 mitochondrial signal, unstimulated HepG2 cells – cell-based, JC-1 fluorescence, 24 h, 100 nL compound, profiling panel (AID 1167); conditions: HepG2 mitochondrial potential, higher = more signal; also: test concentration not given here
# [17] = JC-1 mitochondrial signal, unstimulated adipocytes – cell-based, JC-1 fluorescence, 3T3-L1 adipocytes, 24 h, 100 nL compound, profiling panel (AID 1168); conditions: JC-1 mitochondrial fluorescence, higher = more signal, called active from +8 up or from −8 down; also: test concentration not given here
# [18] = JC-1 mitochondrial signal, unstimulated myeloma cells – cell-based, JC-1 fluorescence, RPMI8226, 24 h, 100 nL compound, profiling panel (AID 1169); conditions: JC-1 mitochondrial potential fluorescence, higher = more signal; also: test concentration not given here
# [19] = JC-1 mitochondrial signal, unstimulated MM1S myeloma – cell-based, JC-1 fluorescence, 24 h, 100 nL compound, profiling panel (AID 1170); conditions: MM1S mitochondrial potential, higher = more signal; also: test concentration not given here
# [20] = resazurin metabolic signal in A549 cells – cell-based, resazurin fluorescence, 24 h, PK04 Diversity Set, profiling panel (AID 1171); conditions: A549 viability, higher = more signal, called active from +8 up or from −8 down; also: test concentration not given here
Compound,z-score [1],composite z-score [2],z-score [3],z-score [4],z-score [5],z-score [6],z-score [7],z-score [8],z-score [9],z-score [10],z-score [11],z-score [12],z-score [13],z-score [14],z-score [15],z-score [16],z-score [17],z-score [18],z-score [19],z-score [20]
O=C1N(CCS(=O)(=O)c2ccccc2)c2ccccc2[C@@H]2OC(c3ccc(OCCCO)cc3)=N[C@]12CCS(=O)(=O)c1ccccc1,-0.927 (inactive),0.677,28.2 (active),23.7 (active),1.18 (inactive),3.96 (inactive),-0.47,0.678 (inactive),2.42 (inactive),2.43,0.762,0.675,-0.136,-1.68,-0.104,-1.04,1.48 (inactive),-0.845,-0.774,0.967 (inactive)
CO[C@H]1O[C@H](CO)[C@@H](OC(=O)Nc2ccc3c(c2)OCO3)[C@@H]2OC(=O)[C@@H](Cc3ccccc3)C/C=C/C[C@H](Cc3ccccc3)C(=O)O[C@@H]12,0.239 (inactive),0.12,2.93 (inactive),0.825 (inactive),0.0814 (inactive),1.09 (inactive),0.401,-0.895 (inactive),-0.162 (inactive),-1.47,1.9,-2.78,0.843,-0.69,-0.197,0.186,0.912 (inactive),-0.469,-0.897,-1.64 (inactive)
C=CCC(OC(C)=O)[C@@H]1[C@@H](N(Cc2ccc(-c3ccccc3)cc2)C(=O)c2cccc3ccccc23)c2cc(OCCCO)ccc2N1C(=O)c1ccc2ccccc2c1 (stereo not given in full),-0.887 (inactive),-0.0447,0.441 (inactive),-0.35 (inactive),-0.0836 (inactive),-0.0577 (inactive),-0.146,-0.634 (inactive),-0.572 (inactive),-4.29,0.197,-0.114,0.833,-0.679,-0.202,1.91,-1.3 (inactive),-0.53,0.0357,-0.725 (inactive)
C[C@]1(C(=O)NCC(F)(F)F)c2ccccc2C(=O)N(Cc2ccc(OC(F)(F)F)cc2)[C@H]1c1ccc(CO)cc1,-0.831 (inactive),-0.284,2.58 (inactive),0.295 (inactive),3.67 (inactive),0.451 (inactive),-0.32,1.45 (inactive),-0.0975 (inactive),-1.45,0.377,0.194,0.334,0.0863,-1.37,0.756,-0.235 (inactive),1.04,0.157,0.0382 (inactive)
C=CCOC(=O)[C@H]1[C@@H]2C(=O)O[C@@H](c3ccccc3)[C@@H](c3ccccc3)N2[C@@H](c2ccc(OCCOC(=O)[C@@H]3C[C@@H]4C(=O)N[C@@H](Cc5ccccc5)C(=O)N4[C@@H]3c3ccc(O)cc3)cc2)[C@]12C(=O)Nc1ccccc12,-0.126 (inactive),-0.0235,2.33 (inactive),0.776 (inactive),1.28 (inactive),0.914 (inactive),0.896,1.48 (inactive),1.14 (inactive),2.13,0.137,-0.156,-0.338,-1.31,0.0712,-1.37,-0.262 (inactive),-0.616,-1.02,0.0598 (inactive)
CCCCC(=C=CC[C@@H](O)c1ccc(OCCO)cc1)C[C@@H](O)c1ccccn1,0.26 (inactive),0.122,15.7 (active),2.47 (inactive),0.871 (inactive),0.849 (inactive),-0.787,-0.697 (inactive),-0.351 (inactive),-1.77,-0.0074,0.0358,0.333,-2.63,-0.616,-1.05,-1.58 (inactive),-0.674,-0.94,-0.477 (inactive)
COc1ccc(CCNC(=O)[C@@]2(Sc3ccc(C)cc3)CC(=O)N(C(C)C)[C@@H]2c2ccc(CO)cc2)cc1,-0.58 (inactive),0.0391,2.36 (inactive),0.741 (inactive),0.152 (inactive),0.549 (inactive),-0.21,-0.575 (inactive),-1.16 (inactive),-2.03,0.353,0.356,-0.453,-0.169,0.0991,-0.41,0.0372 (inactive),0.043,0.277,-0.107 (inactive)
CCOC(=O)C1=CC[C@@H](c2ccccc2)N(S(=O)(=O)C[Si](C)(C)C)[C@H]1c1ccccc1,-2.2 (inactive),0.0437,2.05 (inactive),1.83 (inactive),0.0192 (inactive),0.999 (inactive),-0.692,0.324 (inactive),-1.26 (inactive),0.839,-0.96,0.147,0.0425,0.0106,0.242,-1.37,-0.479 (inactive),-0.687,-0.667,0.946 (inactive)
C=C(COC)C(=O)CC[C@@H](OC(=O)c1cccnc1)c1cccc(OCCO)c1,0.857 (inactive),0.571,13.9 (active),1.86 (inactive),1.21 (inactive),0.454 (inactive),0.28,-3.15 (inactive),-0.703 (inactive),-1.33,-0.0547,0.627,-0.714,-3.31,-1.71,0.082,0.195 (inactive),-0.26,-1.78,0.9 (inactive)
